Measurements from the supplement of paper PMC9023506.
Structures can show the parent of a compound that is named as a salt.

tested on: Danio rerio larvae (5 dpf); test: habituation to 1-s acoustic pulses, difference vs DMSO (percentage points (treated minus DMSO)); higher = more of the behaviour than the DMSO vehicle control; settings: 10 µM; exposure time: 3 h pre-incubation + 3 h imaging
Experimental: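 5-dpf wild-type zebrafish larvae were imaged in 96-well plates. They were treated with 190 Tocris FDA-approved drugs at 10 µM (1 µl/ml DMSO) for 3 h before and 3 h during imaging at 28.5 °C, 48 larvae per drug. Automated image analysis gave % time moving and optomotor responses. Values are drug group mean minus DMSO vehicle mean (n=844), in percentage points, for 10 behaviours.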

Row | SMILES | habituation to 1-s acoustic pulses
1 | C=CCN1C[C@H](C(=O)N(CCCN(C)C)C(=O)NCC)C[C@@H]2c3cccc4[nH]cc(c34)C[C@H]21 [Cabergoline] | 3.78
2 | CC(O)(CS(=O)(=O)c1ccc(F)cc1)C(=O)Nc1ccc(C#N)c(C(F)(F)F)c1 (configuration not stated) [Bicalutamide] | -5.47
3 | N[C@@H]1C[C@H]1c1ccccc1 [Tranylcypromine hydrochloride] | -0.45
4 | CN1C[C@H](C(=O)N[C@]2(C)O[C@@]3(O)[C@@H]4CCCN4C(=O)[C@H](Cc4ccccc4)N3C2=O)C[C@@H]2c3cccc4[nH]cc(c34)C[C@H]21 [Dihydroergotamine mesylate] | 1.85
5 | CCN(C)C(=O)Oc1cccc([C@H](C)N(C)C)c1 [Rivastigmine tartrate] | -1.77
6 | COc1cc2c(cc1OC)C1CC(=O)C(CC(C)C)CN1CC2 (configuration not stated) [Tetrabenazine] | 1.65
7 | Cc1cccc([C@H](C)c2c[nH]cn2)c1C [Dexmedetomidine hydrochloride] | -9.7
8 | CC(C)C[C@H]1C(=O)N2CCC[C@H]2[C@]2(O)O[C@](NC(=O)[C@@H]3C=C4c5cccc6[nH]c(Br)c(c56)C[C@H]4N(C)C3)(C(C)C)C(=O)N12 [Bromocriptine mesylate] | -3.22
9 | O=c1[nH]c2ccccc2n1C1CCN(CCCC(c2ccc(F)cc2)c2ccc(F)cc2)CC1 [Pimozide] | -6.41
10 | CC[C@@H](C(N)=O)N1CCCC1=O [Levetiracetam] | -2.74
11 | COc1ccc(C(CN(C)C)C2(O)CCCCC2)cc1 (configuration not stated) [Venlafaxine hydrochloride] | -6.08
12 | C=C1C[C@@H]2[C@H](CC[C@]3(C)C(=O)CC[C@@H]23)[C@@]2(C)C=CC(=O)C=C12 [Exemestane] | -0.223
